Where “and” joins values, the source holds several entries; their conditions need not be identical. Equal entries are not always repeated. Records with an inconclusive call do not appear. Calls of active or inactive are those of the source. Calls follow the shape of the dose curve; as a rule, active = well fitted curve in the direction sought with a large enough effect; inconclusive = small, poorly fitted or top-dose-only effect, or another doubt; inactive = no such curve, though single readings can be large; an effect the other way counts as inactive or inconclusive.
What was measured:
[1] = P-glycoprotein substrates identified in KB-8-5-11 adenocarcinoma cell line, qHTS therapeutic library screen (AID 1346987); also: nearly all actives have a fitted effect of over 65% in size; also: potency is read from the fitted curve at half-maximal effect
How it was run: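 Compounds are pinned in dose-response onto KB-8-5-11 cells (500 cells/well, colchicine-free medium) and left 72 h at 37 degree C. CellTiter-Glo luminescence then yields AC50 values.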

[2] = Primary qHTS for inhibitors of nuclear receptor binding SET domain protein 2 (NSD2) in an isogenic RCH-ACV NSD2 p.E1099K mutant (9B) (AID 1645876); also: nearly all actives have a fitted effect of over 70% in size; also: potency is read from the fitted curve at half-maximal effect
[3] = Primary qHTS for inhibitors of nuclear receptor binding SET domain protein 2 (NSD2) in an RCH-ACV wild type WT cells (2C) (AID 1645877); also: nearly all actives have a fitted effect of over 70% in size; also: potency is read from the fitted curve at half-maximal effect
[4] = molecular target: Glutathione peroxidase 1 (Homo sapiens) (UniProt P07203); assay: Primary qHTS Assay for Inhibitors of Recombinant Selenoprotein Glutathione Peroxidase 1 (GPX1) (AID 1845191); also: nearly all actives have a fitted effect of over 65% in size; as to activity, negative = inhibition: % is scaled to controls: 0 for no effect and ±100 for the full control effect
Sequence of Glutathione peroxidase 1 (Homo sapiens) (P07203 whole entry, looked up): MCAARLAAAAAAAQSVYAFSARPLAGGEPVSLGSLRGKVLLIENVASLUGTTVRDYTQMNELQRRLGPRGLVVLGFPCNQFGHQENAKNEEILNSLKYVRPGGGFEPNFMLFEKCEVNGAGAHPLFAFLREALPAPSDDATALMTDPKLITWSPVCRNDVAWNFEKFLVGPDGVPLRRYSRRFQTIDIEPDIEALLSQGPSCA
How it was run: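 GPX1 10 nM, GR 100 nM, GSH 1 mM, NADPH 0.5 mM, CHP 0.5 mM (final). 30-min cpd preincubation, RT. Ex340/Em450 read t=0, t=15 min.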

[5] = molecular target: Phospholipid hydroperoxide glutathione peroxidase GPX4 (Homo sapiens) (UniProt P36969); assay: Primary qHTS Assay for Inhibitors of Recombinant Selenoprotein Glutathione Peroxidase 4 (GPX4) (AID 1845192); also: nearly all actives have a fitted effect of over 65% in size
Sequence of Phospholipid hydroperoxide glutathione peroxidase GPX4 (Homo sapiens) (P36969 whole entry, looked up): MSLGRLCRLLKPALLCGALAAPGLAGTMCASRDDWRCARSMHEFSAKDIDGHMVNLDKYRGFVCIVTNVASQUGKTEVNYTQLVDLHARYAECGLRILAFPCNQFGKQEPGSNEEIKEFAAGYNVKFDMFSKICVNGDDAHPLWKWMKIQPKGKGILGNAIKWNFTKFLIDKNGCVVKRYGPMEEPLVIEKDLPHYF
How it was run: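 qHTS, GR-coupled: GPX4 200 nM + cpd 30 min RT → GSH 1 mM, NADPH 0.5 mM, GR 100 nM → CHP 0.5 mM start; fluor 340/450 at t0 and t15 min; no-enzyme wells as control.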

[6] = molecular target: Luciferin 4-monooxygenase (Photinus pyralis) (UniProt P08659); assay: Primary firefly luciferase (FLuc) qHTS assay for identification of artifact compounds. (AID 1845220); settings: outcome: dose series up to 54.1 µM unless noted; also: nearly all actives have a fitted effect of over 60% in size
How it was run: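 In this counter-screen for luciferase artifacts, test compounds met substrate (10 uM each luciferin and ATP) before 10 nM enzyme started the reaction. Light output was measured 5 min later.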

[7] = test system: Nanoluciferase (engineered Oplophorus gracilirostris luciferase); assay: Primary Nanoluciferase (NLuc) qHTS assay for identification of artifact compounds. (AID 1845222); also: potency is read from the fitted curve at half-maximal effect;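 as to activity, negative = inhibition: NLuc secreted into diluted conditioned medium of S16 cells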
How it was run: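 Using secreted nanoluciferase in S16 culture medium (0.22 um filtered, 1:55 dilution), compounds were preincubated 15 min at RT. Signal was generated with Nano-Glo reagent (1:100) over 5 min.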

[8] = test system: CRL-7250; assay: Cytotoxic Profiling of Annotated Libraries Using Quantitative High-Throughput Screening (AID 1296008); settings: Five cell lines viability, CellTiter-Glo ATP luminescence, 48-72 h; max response: active compounds read low; also: nearly all actives have a fitted effect of over 60% in size; also: potency is read from the fitted curve at half-maximal effect; as to max response: % is scaled to controls: 0 for no effect and ±100 for the full control effect
How it was run: (§1)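 Compounds were pin-transferred onto cells and incubated 48 or 72 hr at 37 degree Celsius, 95% humidity. CellTiter-Glo was added, plates sat 10 min at room temperature, then ATP-coupled luminescence was imaged as the viability read-out.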

[9] = test system: HEK293; assay: as above; settings: Five cell lines viability, CellTiter-Glo ATP luminescence, 48-72 h; max response: active compounds read low
How it was run: as §1

[10] = test system: HaCat; assay: as above; settings: Five cell lines viability, CellTiter-Glo ATP luminescence, 48-72 h; max response: active compounds read low
How it was run: as §1

[11] = test system: NIH3T3; assay: as above; settings: Five cell lines viability, CellTiter-Glo ATP luminescence, 48-72 h; max response: active compounds read low
How it was run: as §1

[12] = test system: CASKI; assay: Primary qHTS to identify gynecologic anti-cancer compounds using libraries of approved drugs and bioactive compounds (AID 1345084); settings: Gynecologic cancer cell panel viability, ATPlite luminescence, 48 h; series mostly up to 57.5 µM; also: nearly all actives have a fitted effect of over 55% in size; also: potency is read from the fitted curve at half-maximal effect
How it was run: (§2)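 Measured: luminescence after ATPlite addition (15 min, RT). Exposure: 48 h, 37 C, 5% CO2.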

[13] = test system: Es-2; assay: as above; settings: Gynecologic cancer cell panel viability, ATPlite luminescence, 48 h; series mostly up to 57.5 µM
How it was run: as §2

[14] = test system: HeLa; assay: as above; settings: Gynecologic cancer cell panel viability, ATPlite luminescence, 48 h; series mostly up to 57.5 µM
How it was run: as §2

[15] = test system: Hek293T; assay: as above; settings: Gynecologic cancer cell panel viability, ATPlite luminescence, 48 h, control line for the selectivity index; series mostly up to 57.5 µM
How it was run: as §2

[16] = test system: OV90; assay: as above; settings: Gynecologic cancer cell panel viability, ATPlite luminescence, 48 h; series mostly up to 57.5 µM
How it was run: as §2

[17] = test system: Tov-21-G; assay: as above; settings: Gynecologic cancer cell panel viability, ATPlite luminescence, 48 h; series mostly up to 57.5 µM
How it was run: as §2

[18] = test system: Tov112D; assay: as above; settings: Gynecologic cancer cell panel viability, ATPlite luminescence, 48 h; series mostly up to 57.5 µM
How it was run: as §2

[19] = test system: C33A; assay: as above; settings: Gynecologic cancer cell panel viability, ATPlite luminescence, 48 h; series mostly up to 57.5 µM
How it was run: as §2

[20] = test system: PA-1; assay: as above; settings: Gynecologic cancer cell panel viability, ATPlite luminescence, 48 h; series mostly up to 57.5 µM
How it was run: as §2

CC(=O)OC[C@]12C[C@H](OC(=O)CC(C)C)C(C)=C[C@H]1O[C@@H]1[C@H](O)[C@@H](OC(C)=O)[C@@]2(C)[C@@]12CO2
inactive: Potency [4] | Potency [5] | outcome [6] inactive [at 25.7 µM] | Potency [7]
active: Potency [1] 25.2 nM | Potency [2] 22.4 nM | Potency [3] 10 nM | Potency [8] 89.3 nM | Potency [9] 22.4 nM | Potency [10] 224 nM | Potency [11] 50.2 nM | Potency [12] 199 nM | Potency [13] 100 nM | Potency [14] 158 nM | Potency [15] 112 nM | Potency [16] 2.51 µM | Potency [17] 224 nM | Potency [18] 224 nM

COC1CC(O[C@H]2CC[C@]3(C=O)C4CC[C@]5(C)[C@@H](C6=CC(=O)OC6)CC[C@]5(O)[C@@H]4CC[C@@H]3C2)OC(C)C1O[C@@H]1O[C@H](CO)[C@@H](O[C@@H]2O[C@H](CO)[C@@H](O)[C@H](O)[C@H]2O)[C@H](O)[C@H]1O (stereo not given in full)
active: Potency [1] 123 nM | Potency [2] 77.4 nM | Potency [3] 123 nM | Potency [8] 123 nM | Potency [9] 219 nM | Potency [10] 873 nM | Potency [19] 178 nM | Potency [13] 398 nM | Potency [14] 398 nM | Potency [15] 447 nM | Potency [16] 1.58 µM | Potency [20] 447 nM | Potency [17] 224 nM | Potency [18] 112 nM
inactive: Potency [4] | Potency [5] | activity, negative = inhibition [7] 1.46% [at 11.6 µM] | max response [11] 3.23%

CC[C@@]1(O)C(=O)OCc2c1cc1n(c2=O)Cc2cc3c(OC)cccc3nc2-1
active: Potency [1] 805 nM | Potency [2] 7.1 nM | Potency [3] 10.1 nM | Potency [8] 5080 nM | Potency [9] 50.8 nM | Potency [10] 114 nM | Potency [19] 631 nM | Potency [15] 1580 nM | Potency [16] 1.12 µM | Potency [20] 89.1 nM | Potency [17] 5620 nM | Potency [18] 224 nM
inactive: Potency [4] | Potency [5] | outcome [6] | Potency [7]

CN1C[C@@H]2CN(c3ccc(-c4ccccc4)nn3)C[C@@H]2C1
inactive: Potency [1] | Potency [2] | Potency [3] | Potency [4] | Potency [5] | outcome [6] | Potency [7] | max response [8] 2.36% | max response [9] -5.4% | max response [10] -2.1% | outcome [11] | Potency [19] | Potency [13] | Potency [14] | Potency [15] | Potency [16] | Potency [20] | Potency [17] | Potency [18]

Cc1sc2c(c1C)C(c1ccc(Cl)cc1)=NC(CC(=O)Nc1ccc(O)cc1)c1nnc(C)n1-2 (stereo not given)
inactive: Potency [5] | outcome [6] | Potency [7] | max response [10] -9.94% | Potency [19] | Potency [12] | Potency [13] | Potency [15]
active: Potency [2] 129 nM and 263 nM | Potency [3] 129 nM and 296 nM | Potency [8] 1160 nM | Potency [9] 1460 nM | Potency [11] 1300 nM | Potency [20] 1780 nM

Cc1ccccc1CN1CCC(N2CCC(n3c(=O)[nH]c4ccccc43)CC2)CC1
inactive: Potency [2] | Potency [3] | Potency [4] | Potency [5] | outcome [6] | Potency [7] | max response [10] 0.939% | outcome [11] | Potency [12] | Potency [13] | Potency [14] | Potency [20] | Potency [17] | Potency [18]
active: Potency [8] 7310 nM | Potency [9] 6510 nM

C=CCN1CC[C@]23c4c5ccc(O)c4O[C@H]2[C@@H](O)CC[C@@]3(O)[C@H]1C5
inactive: Potency [1] | Potency [2] | Potency [3] | Potency [4] | Potency [5] | Potency [7] | max response [8] -15.6% | max response [9] -13.2% | max response [10] 3.65% | max response [11] -28.6% | Potency [19] | Potency [12] | Potency [13] | Potency [14] | Potency [15] | Potency [16] | Potency [20] | Potency [17] | Potency [18]

C[C@]12CC[C@H](O[C@@H]3O[C@H](CO)[C@@H](O)[C@H](O)[C@H]3O[C@@H]3O[C@H](CO)[C@@H](O)[C@H](O)[C@H]3O)CC1=CC[C@@H]1[C@@H]2CC[C@]2(C)[C@@H](C3=CC(=O)OC3)CC[C@]12O
inactive: Potency [4] | Potency [5] | outcome [6] inactive [at 25.7 µM] | Potency [7] | max response [10] -17% | max response [11] 1.49% | Potency [12] | Potency [16]
active: Potency [2] 2160 nM | Potency [3] 4300 nM | Potency [8] 3850 nM | Potency [9] 6110 nM | Potency [17] 6310 nM

COc1cc2c(c(OC)c1OC)-c1ccc(SC)c(=O)cc1[C@@H](NC(C)=O)CC2
active: Potency [1] 231 nM | Potency [2] 4.6 nM | Potency [3] 5.8 nM | Potency [7] 19 µM | Potency [8] 9.2 nM | Potency [9] 8.2 nM
inactive: Potency [4] | Potency [5] | outcome [6] | max response [10] 4.59% | Potency [12]

C[C@@H]1CN(Cc2ccc(F)cc2)CCN1C(=O)COc1ccc(Cl)cc1NC(N)=O
inactive: Potency [4] | Potency [5] | outcome [6] | Potency [7] | max response [10] -27% | Potency [14] | Potency [17]
active: Potency [8] 731 nM | Potency [9] 1300 nM | Potency [19] 2510 nM | Potency [16] 8.91 µM
